Key:
Settings in all cases: concentration: 1 μM, replicates: in singlicate; n = 1
HUNK = tested on: HUNK
ICK = tested on: ICK
IGF1R = tested on: IGF1R
IKK-alpha = tested on: T1, IKK-alpha
T1 construct: gene CHUK

IKK-beta = tested on: T2, IKK-beta
T2 construct: gene IKBKB

IKK-epsilon = tested on: T3, IKK-epsilon
T3 construct: gene IKBKE

INSRR = tested on: INSRR
INSR = tested on: INSR
IRAK1 = tested on: IRAK1
IRAK3 = tested on: IRAK3
IRAK4 = tested on: IRAK4
ITK = tested on: ITK
[1] = tested on: JAK1(JH1domain-catalytic)
[2] = tested on: JAK1(JH2domain-pseudokinase)
[3] = tested on: JAK2(JH1domain-catalytic)
[4] = tested on: JAK3(JH1domain-catalytic)
JNK1 = tested on: T4, JNK1
T4 construct: gene MAPK8

JNK2 = tested on: T5, JNK2
T5 construct: gene MAPK9

JNK3 = tested on: T6, JNK3
T6 construct: gene MAPK10

KIT-autoinhibited = tested on: KIT-autoinhibited
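Further: KINOMEscan kinase panel screen.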

Row | Compound | %Inh (HUNK) [%] | %Inh (ICK) [%] | %Inh (IGF1R) [%] | %Inh (IKK-alpha) [%] | %Inh (IKK-beta) [%] | %Inh (IKK-epsilon) [%] | %Inh (INSRR) [%] | %Inh (INSR) [%] | %Inh (IRAK1) [%] | %Inh (IRAK3) [%] | %Inh (IRAK4) [%] | %Inh (ITK) [%] | %Inh [1] [%] | %Inh [2] [%] | %Inh [3] [%] | %Inh [4] [%] | %Inh (JNK1) [%] | %Inh (JNK2) [%] | %Inh (JNK3) [%] | %Inh (KIT-autoinhibited) [%]
1 | Fc1cc(Cl)ccc1Nc1ccnc2cc(-c3ccc(CN4CCCCC4)o3)ccc12 [GW560116] | 9 | 0 | 24 | 0 | 0 | 20 | 0 | 0 | 22 | 0 | 0 | 2 | 11 | 0 | 24 | 0 | 0 | 1 | 0 | 0
2 | Cn1ccc2ncnc(Oc3cccc(C(=O)Nc4ccccc4)c3)c21 | 0 | 8 | 2 | 22 | 15 | 7 | 0 | 16 | 0 | 0 | 8 | 0 | 7 | 27 | 12 | 0 | 16 | 0 | 0 | 0
3 | Nc1nc(-c2nccs2)c(-c2ccnc3ccccc23)s1 [GW693542] | 23 | 0 | 10 | 0 | 9 | 31 | 0 | 0 | 18 | 7 | 16 | 6 | 17 | 0 | 10 | 0 | 20 | 22 | 1 | 0
4 | Cc1cc(-c2ccc3c(c2)CC[C@@H](N[C@@H](C)c2ccccc2)C3)cnc1N.Cl [GW412617] | 0 | 0 | 0 | 0 | 0 | 0 | 31 | 17 | 76 | 2 | 71 | 18 | 12 | 46 | 34 | 0 | 36 | 3 | 4 | 0
5 | Cc1cc(N2Cc3ccccc3C2)nc(Nc2ccc(S(=O)(=O)N3CCOCC3)cc2)n1.Cl [GSK1669917] | 0 | 99.9 | 2 | 0 | 0 | 29 | 0 | 100 | 0 | 0 | 0 | 0 | 11 | 0 | 0 | 0 | 3 | 13 | 1 | 3
6 | COc1ccc(Nc2nccc(-c3cccc(NC(=O)c4cc5cc(F)ccc5[nH]4)c3)n2)cc1 [GSK1229782] | 8 | 0 | 17 | 21 | 13 | 0 | 0 | 0 | 25 | 42 | 3 | 23 | 34 | 0 | 10 | 0 | 28 | 34 | 15 | 0
7 | CCn1c(-c2cccnc2O)nc2cnccc21 [SB-736715] | 0 | 0 | 0 | 0 | 0 | 0 | 0 | 0 | 0 | 0 | 0 | 26 | 0 | 0 | 0 | 0 | 0 | 10 | 1 | 18
8 | CCCc1ccc(S(=O)(=O)NC2CCN(c3ccnc(Nc4ccc(F)cc4)n3)C2)cc1 (stereo not drawn) [GSK1379715] | 5 | 0 | 0 | 33 | 36 | 0 | 0 | 1 | 36 | 0 | 16 | 6 | 18 | 0 | 52 | 0 | 24 | 21 | 9 | 0
9 | Cc1ccc(C(=O)Nc2ccc(Nc3ccnc4cc(-c5ccccn5)ccc34)cc2O)cc1.Cl [GW440146] | 23 | 0 | 18 | 0 | 0 | 16 | 0 | 1 | 28 | 3 | 9 | 0 | 16 | 0 | 5 | 0 | 5 | 15 | 0 | 17
